# Inconclusive results are not listed. Active and inactive are the calls of the source.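 Rule for the calls, unless noted: active = normalized viability below 100% at a tested concentration; inactive = the rest.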
# How the values were obtained:
# [1] = growth inhibition of DIPG glioma cells, dose response, cell-based, SU-DIPG-XVII, MIPE5.0, CellTiter-Glo, qHTS (AID 1347060; cut-off not given, nearly all actives have AC50 up to about 26 µM;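 note: cells exposed to compound for 48 hours before viability readout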); settings: SU-DIPG-XVII viability, CellTiter-Glo ATP luminescence
# [2] = growth inhibition of DIPG glioma cells, dose response, cell-based, JHH-DIPG-1, MIPE4.0, CellTiter-Glo, qHTS (AID 1347062; cut-off not given, nearly all actives have AC50 up to about 27 µM;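 note: cells exposed to compound for two days before readout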); settings: JHH-DIPG-1 viability, CellTiter-Glo ATP luminescence
# [3] = growth inhibition of DIPG glioma cells, dose response, cell-based, SU-DIPG-IV, MIPE4.0, CellTiter-Glo, qHTS (AID 1347063; cut-off not given, nearly all actives have AC50 up to about 30 µM;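 note: compound exposure lasted 48 hours before the viability readout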); settings: SU-DIPG-IV viability, CellTiter-Glo ATP luminescence
# [4] = viability loss in pontine glioma line – cell-based, SU-DIPG-XXV, MIPE5.0, CellTiter-Glo, qHTS, dose response (AID 1347065; cut-off not given, nearly all actives have AC50 up to about 26 µM;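 note: cells exposed to compound for 48 hours before ATP readout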); settings: CellTiter-Glo ATP luminescence
# [5] = JHH-DIPG-1 glioma cell viability, MIPE5.0 library, CellTiter-Glo luminescence, qHTS (AID 1347067; cut-off not given, nearly all actives have AC50 up to about 26 µM;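 note: cells exposed to compound for 48 hours before readout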); settings: JHH-DIPG-1 glioma viability, CellTiter-Glo ATP luminescence
# [6] = SU-DIPG-XXV glioma cell viability, MIPE5.0 library, qHTS (AID 1347068; cut-off not given, nearly all actives have IC50 up to about 30 µM;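 note: cells exposed to compound for 48 hours before viability readout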)
# [7] = modifiers of HSF1 nuclear foci, imaging, Selleck Cancer Library (AID 1347162; in the data active = plate-normalised HSF1 focus index below about 0.46); settings: human cells, at 10 µM; SSMD: measured here: HSF1 foci SSMD mean; cell count: measured here: cell number; plate-normalised HSF1 focus index: stronger effect = lower value
# [8] = ovarian cancer cell viability with rucaparib, profiling panel, oncology-focused library, rucaparib conditional (AID 1508598); settings: patient-derived ovarian cancer cells, CellTiter-Glo viability, 144 h, stronger effect = lower value
# [9] = sensitizers of A549 cells to miR-34 induction, primary screen, imaging, A549 dox-inducible miR-34, nuclei and caspase counts (AID 1347080;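 active = compounds whose cell count with miR-34 switched on is under 0.7 times the count with it off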); settings: A549 miR-34 inducible, Hoechst nuclei count, 48 h
# [10] = survival rescue of mitochondrial mutant cells in low glucose, primary screen, MELAS cybrids, Rieske KO mouse fibroblasts, CellTiter-Glo (AID 1508586;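 active = mean z-score across replicates of 1.96 or higher in either the MELAS or the Rieske mutant cell line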;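 note: z relative to plate mean and SD of compound and empty wells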)
# [11] = LFS_MB_P medulloblastoma growth inhibition, cell-based, chromothripsis tumors, cisplatin or BGB combos (AID 1671449; in the data active = inhibition above about 80%;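 note: cells exposed for 96 hours; 0% = vehicle DMSO and 100% = killing by high DMSO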); settings: LFS_MB_P medulloblastoma cells
# [12] = HDN33 neuroblastoma growth inhibition, cell-based, chromothripsis tumors, cisplatin or BGB combos (AID 1671450; in the data active = inhibition above about 80%;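 note: cells exposed to compound for four days; 0% = vehicle DMSO and 100% = cell killing by high DMSO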); settings: HDN33 neuroblastoma cells, stronger effect = higher value
# [13] = ICB984 medulloblastoma cell growth inhibition, synergistic combos for chromothripsis tumors, cisplatin or BGB combos (AID 1671451; call rule not given here;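 note: cells exposed for 96 hours before readout; 0% = vehicle DMSO and 100% = killing by high DMSO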); settings: ICB984 medulloblastoma cells, drug combinations, stronger effect = higher value
# [14] = HTB85 osteosarcoma cell growth inhibition, synergistic combos for chromothripsis tumors, BGB or cisplatin IC20 combos (AID 1671453; in the data active = inhibition above about 80%;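 note: cells exposed for 96 hours before readout; 0% = vehicle DMSO and 100% = high DMSO killing control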); settings: HTB85 osteosarcoma cells, drug combinations, stronger effect = higher value
# [15] = MDA-MB-436 breast carcinoma cell growth inhibition, synergistic combos for chromothripsis tumors, BGB or cisplatin combos (AID 1671458; call rule not given here;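 note: cells exposed for 96 hours; 0% = vehicle DMSO and 100% = killing by high DMSO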); settings: MDA-MB-436 breast carcinoma growth inhibition, drug combinations, stronger effect = higher value
# [16] = growth inhibition of BT084 medulloblastoma cells, cell-based, ICGC_MB145, cisplatin and BGB IC40 combos (AID 1671461; in the data active = inhibition above about 80%;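 note: cells exposed to drugs for 96 hours; 0% = vehicle DMSO and 100% = high DMSO full killing control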); settings: drug combinations, stronger effect = higher value
# [17] = growth inhibition of RCMB18 medulloblastoma cells, cell-based, cisplatin and BGB IC40 combos (AID 1671462; in the data active = inhibition above about 80%;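 note: cells exposed to compound for four days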); settings: stronger effect = higher value
# [18] = growth inhibition of CRL1545 osteosarcoma cells, cell-based, cisplatin and BGB IC20 combos (AID 1671464; in the data active = inhibition above about 80%;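 note: cells exposed to compound for 96 hours before readout; 0% = vehicle DMSO and 100% = high DMSO killing control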); settings: stronger effect = higher value
# [19] = measured here: with BGB IC20 combination, at 0.5 µM
# [20] = measured here: with cisplatin IC20 combination, at 0.5 µM
smiles,measurement,setting,value
CC(C)C[C@H](NC(=O)CNC(=O)c1cc(Cl)ccc1Cl)B(O)O,AC50,[1],166 nM (active)
same,AC50,[2],166 nM (active)
same,AC50,[3],118 nM (active)
same,AC50,[4],83.3 nM (active)
same,AC50,[5],263 nM (active)
same,IC50,[6],105 nM (active)
same,SSMD,[7],-0.17
same,cell count,[7],6790
same,plate-normalised HSF1 focus index,[7],0.988 (inactive)
same,viability,"[8]; at 0.000305 µM, OCI-C5x cells, with rucaparib 10 µM, 100% = cells with rucaparib alone",111% (inactive)
same,viability,"[8]; at 0.000305 µM, OCI-C5x cells, without rucaparib",132% (inactive)
same,viability,"[8]; at 0.000305 µM, OCI-P5x cells, with rucaparib 20 µM, 100% = cells with rucaparib alone",106% (inactive)
same,viability,"[8]; at 0.000305 µM, OCI-P5x cells, without rucaparib",121% (inactive)
same,viability,"[8]; at 0.00122 µM, OCI-C5x cells, with rucaparib 10 µM, 100% = cells with rucaparib alone",112% (inactive)
same,viability,"[8]; at 0.00122 µM, OCI-C5x cells, without rucaparib",130% (inactive)
same,viability,"[8]; at 0.00122 µM, OCI-P5x cells, with rucaparib 20 µM, 100% = cells with rucaparib alone",106% (inactive)
same,viability,"[8]; at 0.00122 µM, OCI-P5x cells, without rucaparib",111% (inactive)
same,viability,"[8]; at 0.00488 µM, OCI-C5x cells, with rucaparib 10 µM, 100% = cells with rucaparib alone",126% (inactive)
same,viability,"[8]; at 0.00488 µM, OCI-C5x cells, without rucaparib",129% (inactive)
same,viability,"[8]; at 0.00488 µM, OCI-P5x cells, with rucaparib 20 µM, 100% = cells with rucaparib alone",104% (inactive)
same,viability,"[8]; at 0.00488 µM, OCI-P5x cells, without rucaparib",116% (inactive)
same,viability,"[8]; at 0.0195 µM, OCI-C5x cells, with rucaparib 10 µM, 100% = cells with rucaparib alone",122% (inactive)
same,viability,"[8]; at 0.0195 µM, OCI-C5x cells, without rucaparib",128% (inactive)
same,viability,"[8]; at 0.0195 µM, OCI-P5x cells, with rucaparib 20 µM, 100% = cells with rucaparib alone",96.7% (active)
same,viability,"[8]; at 0.0195 µM, OCI-P5x cells, without rucaparib",116% (inactive)
same,viability,"[8]; at 0.0781 µM, OCI-C5x cells, with rucaparib 10 µM, 100% = cells with rucaparib alone",88.7% (active)
same,viability,"[8]; at 0.0781 µM, OCI-C5x cells, without rucaparib",103% (inactive)
same,viability,"[8]; at 0.0781 µM, OCI-P5x cells, with rucaparib 20 µM, 100% = cells with rucaparib alone",101% (inactive)
same,viability,"[8]; at 0.0781 µM, OCI-P5x cells, without rucaparib",80.5% (active)
same,viability,"[8]; at 0.313 µM, OCI-C5x cells, with rucaparib 10 µM, 100% = cells with rucaparib alone",30.3% (active)
same,viability,"[8]; at 0.313 µM, OCI-C5x cells, without rucaparib",22.4% (active)
same,viability,"[8]; at 0.313 µM, OCI-P5x cells, with rucaparib 20 µM, 100% = cells with rucaparib alone",22% (active)
same,viability,"[8]; at 0.313 µM, OCI-P5x cells, without rucaparib",4.33% (active)
same,viability,"[8]; at 1.25 µM, OCI-C5x cells, with rucaparib 10 µM, 100% = cells with rucaparib alone",7.48% (active)
same,viability,"[8]; at 1.25 µM, OCI-C5x cells, without rucaparib",6.01% (active)
same,viability,"[8]; at 1.25 µM, OCI-P5x cells, with rucaparib 20 µM, 100% = cells with rucaparib alone",2.76% (active)
same,viability,"[8]; at 1.25 µM, OCI-P5x cells, without rucaparib",1.33% (active)
same,viability,"[8]; at 5 µM, OCI-C5x cells, with rucaparib 10 µM, 100% = cells with rucaparib alone",1.81% (active)
same,viability,"[8]; at 5 µM, OCI-C5x cells, without rucaparib",1.62% (active)
same,viability,"[8]; at 5 µM, OCI-P5x cells, with rucaparib 20 µM, 100% = cells with rucaparib alone",1.18% (active)
same,viability,"[8]; at 5 µM, OCI-P5x cells, without rucaparib",0.837% (active)
Cc1ccc2nc(NCCN)c3ncc(C)n3c2c1,AC50,[1],8330 nM (active)
same,AC50,[2],2350 nM (active)
same,AC50,[3],20900 nM (active)
same,AC50,[4],8330 nM (active)
same,AC50,[5],13200 nM (active)
same,fold change,"[9]; stronger effect = lower value, cell number ratio, induced over uninduced",1.09 (inactive)
same,fold change,[9]; measured here: relative caspase fold change +Dox/-Dox,0.561
same,cell count,"[9]; measured here: total cells with miR-34 induction, stronger effect = lower value",6190
same,cell count,[9]; measured here: total cells without miR-34 induction,5680
same,z-score,"[10]; MELAS cybrid survival, CellTiter-Glo 48 h, stronger effect = higher value",-0.409 (inactive)
same,z-score,"[10]; Rieske KO mouse fibroblast survival, CellTiter-Glo 72 h",-2.24
same,inhibition,"[11]; at 0.5 µM, stronger effect = higher value",11.2% (inactive)
same,inhibition,"[11]; measured here: combination with BGB IC20, at 0.005 µM",0.796%
same,inhibition,"[11]; measured here: combination with BGB IC40, at 0.005 µM",-31.1%
same,inhibition,"[11]; measured here: combination with BGB IC40, at 0.05 µM",-6.91%
same,inhibition,"[11]; measured here: combination with cisplatin, at 0.5 µM, stronger effect = higher value",74.2%
same,inhibition,"[11]; measured here: combination with cisplatin, at 5 µM, stronger effect = higher value",-17.8%
same,inhibition,"[12]; BGB combo, at 5 µM",63.5%
same,inhibition,[12]; at 0.5 µM,-5% (inactive)
same,inhibition,"[12]; cisplatin combo, at 5 µM",55.9%
same,inhibition,[12]; [19],-7.6%
same,inhibition,[12]; [20],2.54%
same,inhibition,"[12]; single agent, at 5 µM",57.3%
same,inhibition,"[13]; BGB IC20 combo, at 0.005 µM",10.7%
same,inhibition,"[13]; BGB IC40 combo, at 0.005 µM",-98.8%
same,inhibition,"[13]; BGB IC40 combo, at 0.05 µM",52.7%
same,inhibition,[13]; at 0.5 µM,-16% (inactive)
same,inhibition,"[13]; cisplatin combo, at 0.05 µM",50.8%
same,inhibition,"[13]; cisplatin combo, at 0.5 µM",-17.9%
same,inhibition,"[13]; cisplatin combo, at 5 µM",-22.2%
same,inhibition,"[13]; measured here: 5 uM single agent, at 5 µM",-10.1%
same,inhibition,[14]; at 0.5 µM,7.35% (inactive)
same,inhibition,"[14]; measured here: with BGB IC20, at 0.5 µM",19.2%
same,inhibition,"[14]; measured here: with BGB IC20, at 5 µM",98.1%
same,inhibition,"[14]; measured here: with cisplatin IC20, at 0.5 µM",-7.65%
same,inhibition,"[14]; measured here: with cisplatin IC20, at 5 µM",89.2%
same,inhibition,"[14]; single agent, at 5 µM",91.7%
same,inhibition,[15]; at 0.5 µM,-3.06% (inactive)
same,inhibition,"[15]; measured here: BGB combination, at 0.5 µM",-13.7%
same,inhibition,"[15]; measured here: BGB combination, at 5 µM",65.6%
same,inhibition,"[15]; measured here: cisplatin combination, at 0.5 µM",6.41%
same,inhibition,"[15]; measured here: cisplatin combination, at 5 µM",80.2%
same,inhibition,[16]; at 0.5 µM,4.08% (inactive)
same,inhibition,"[16]; cisplatin combination, at 0.5 µM",-3.36%
same,inhibition,"[16]; cisplatin combination, at 5 µM",46.6%
same,inhibition,"[16]; measured here: BGB IC40 combination 0.05 uM, at 0.05 µM",-4.49%
same,inhibition,"[16]; single agent, at 5 µM",32.4%
same,inhibition,[17]; at 0.5 µM,1.56% (inactive)
same,inhibition,"[17]; cisplatin combo, at 5 µM",76%
same,inhibition,"[17]; measured here: BGB IC40 combination, at 0.05 µM",1.88%
same,inhibition,"[17]; measured here: combination with cisplatin, at 0.5 µM",32.9%
same,inhibition,"[17]; single agent, at 5 µM",33.3%
same,inhibition,[18]; at 0.5 µM,-12.7% (inactive)
same,inhibition,[18]; [19],-11.3%
same,inhibition,[18]; [20],-13.3%
same,inhibition,"[18]; single agent, at 0.05 µM",-17.3%
same,inhibition,"[18]; single agent, at 5 µM",99.7%

# — PubChem BioAssay
